From PubChem BioAssay (Tox21)
Inconclusive results are not listed. Active and inactive are the calls of the source. Unless noted, calls follow the shape of the full dose curve.

Experiments:
[1] = Nuclear factor erythroid 2-related factor 2/antioxidant responsive element (Nrf2/ARE) small molecule agonists: qHTS cell viability counter screen in human keratinocytes (AID 1919968; active = well fitted curve in the direction sought with a large enough effect in the repeat runs; an effect the other way counts as inactive or inconclusive; also: nearly all actives have a fitted effect of over 55% in size); conditions: KeratinoSens HaCaT ARE cells viability, CellTiter-Fluor, 24 h; series mostly up to 92.4 µM
Outline: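 After a 5 h attachment period, ARE-reporter keratinocytes were dosed with compounds in DMSO and then cultured 23 h at 37 C. Cell viability came from CellTiter-Fluor signal read after a further 1 h.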

[2] = Nuclear factor erythroid 2-related factor 2/antioxidant responsive element (Nrf2/ARE) small molecule agonists: luciferase reporter gene qHTS assay in human keratinocytes (AID 1919969); conditions: KeratinoSens HaCaT ARE-luciferase, luminescence, 24 h; series mostly up to 92.4 µM; also: nearly all actives have a fitted effect of over 35% in size; also: potency is read from the fitted curve at half-maximal effect
[3] = biological target: Gonadotropin-releasing hormone receptor (Homo sapiens) (UniProt P30968); experiment: Human gonadotropin-releasing hormone receptor (GnRHR) small molecule agonists, calcium flux assay in GnRHR-HEK293 cells (AID 1920063); conditions: calcium flux fluorescence, agonist mode; series mostly up to 57.6 µM; also: nearly all actives have a fitted effect of over 35% in size
Outline: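 We seeded human GnRHR-expressing HEK293 cells for 18 hours, loaded them with calcium dye for an hour at 37 C, added test compounds, and recorded fluorescence intensity kinetically for three minutes.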

[4] = biological target: KiSS-1 receptor (Homo sapiens) (UniProt Q969F8); experiment: Human kisspeptin (KISS1R) small molecule agonists, calcium flux assay in KISS1R-HEK293 cells (AID 1920064; active = well fitted curve in the direction sought with a large enough effect in the repeat runs; an effect the other way counts as inactive or inconclusive); conditions: KISS1R-HEK293, calcium flux fluorescence, agonist; series mostly up to 76.8 µM
Outline: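 Kinetic calcium assay, 1 s sampling over 3 min at Ex/Em 480/540, in HEK293 cells engineered with human KISS1R; compounds delivered in DMSO after 1 h dye loading.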

[5] = G protein-coupled receptor (GPCR) small molecule agonists, calcium flux assay: HEK293 wild type cell line counter screen (AID 1920065); conditions: HEK293 WT calcium flux, fluorescence, agonist mode; series mostly up to 57.6 µM
Outline: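 Calcium-sensitive dye, loaded 1 h at 37 C into cells cultured 18 h, reports compound-evoked calcium release as fluorescence (Ex/Em 480/540), measured over 3 min. Agonist mode; 15-point titrations, triplicate.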

[6] = p53 small molecule agonists, cell-based qHTS assay with human liver microsomes (AID 1963577); conditions: HCT-116 p53RE-bla with human liver microsomes, ratio, 16 h; series mostly up to 66 µM
Outline: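 p53RE-bla cells, 4,000/well, compound added after 5 h, with human liver microsomes 0.5 mg/mL and NADPH 0.5 mg/mL final; 16 h at 37 C, then LiveBLAzer 2 h RT, fluorescence.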

[7] = p53 small molecule agonists, cell-based qHTS assay with rat liver microsomes (AID 1963578); conditions: HCT-116 p53RE-bla, beta-lactamase ratio, 16 h; series mostly up to 66 µM
Outline: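 p53RE-bla cells, 4,000/well, pre-incubated 5 h, then given compounds plus rat liver microsomes (0.5 mg/mL final) and NADPH (0.5 mg/mL final). Incubation 16 h at 37 C; beta-lactamase reporter read by LiveBLAzer fluorescence after 2 h at room temperature.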

[8] = p53 small molecule agonists, cell-based qHTS assay with human liver microsomes: qHTS cell viability counter screen (AID 1963579); conditions: p53RE-bla HCT-116 viability, ATP luminescence, 16 h, HLM; series mostly up to 66 µM; also: nearly all actives have a fitted effect of over 45% in size
Outline: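 p53RE-bla cells, 4,000/well, dosed 5 hours after plating, with human liver microsomes (0.5 mg/mL final) plus NADPH (0.5 mg/mL final), 16 hours at 37 C. Viability read as CellTiter-Glo luminescence after 30 min at room temperature.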

[9] = p53 small molecule agonists, cell-based qHTS assay with rat liver microsomes: qHTS cell viability counter screen (AID 1963580); conditions: p53RE-bla HCT-116 + rat microsomes, ATP viability, 16 h; series mostly up to 66 µM; also: nearly all actives have a fitted effect of over 45% in size
Outline: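 HCT-116 p53RE-bla, 4,000 cells/well, 5 h pre-incubation; cpd + rat liver microsomes 0.5 mg/mL + NADPH 0.5 mg/mL (final); 16 h, 37 C; CellTiter-Glo, 30 min RT; luminescence.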

[10] = p53 small molecule agonists, cell-based qHTS assay: qHTS cell viability counter screen (AID 1963581); conditions: p53RE-bla HCT-116 viability, ATP luminescence, 16 h; series mostly up to 66 µM; also: nearly all actives have a fitted effect of over 45% in size
Outline: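 Following 5 h attachment, HCT-116 p53RE-bla cells took up compound for 16 h at 37 C; the reporter was read with B/G FRET substrate (2 h RT), and viability then via CellTiter-Glo ATP luminescence.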

[11] = p53 small molecule agonists, cell-based qHTS assay (AID 1963582; active = well fitted activation curve with a large enough effect in the signal ratio in the repeat runs, not every such curve was filed as active; the % refers to the signal ratio; also: potency is read from the fitted curve at half-maximal effect); conditions: HCT-116 p53RE-bla reporter, beta-lactamase FRET ratio, 16 h; series mostly up to 66 µM
Outline: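 In this cell-based concentration-response screen, a p53 response element drives beta-lactamase; cells received DMSO-borne compounds after 5 h culture and were incubated a further 16 h before FRET substrate development.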

[12] = biological target: 5-hydroxytryptamine receptor 2A (Homo sapiens) (UniProt P28223); experiment: 5-hydroxytryptamine receptor 2A (HTR2A) small molecule antagonists, cell-based qHTS assay (AID 1963586); conditions: HTR2A-CHO cells, DOI-induced calcium flux, fluorescence; series mostly up to 61.5 µM; also: nearly all actives have a fitted effect of over 45% in size; also: potency is read from the fitted curve at half-maximal effect
Outline: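 Antagonist-mode intracellular calcium assay: DOI (4 nM) added after 5 min compound pre-incubation at room temperature to dye-loaded HTR2A-CHO cells. Fluorescence followed for 3 min, sampled every second.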

[13] = biological target: 5-hydroxytryptamine receptor 2A (Homo sapiens) (UniProt P28223); experiment: 5-hydroxytryptamine receptor 2A (HTR2A) small molecule agonists, cell-based qHTS assay (AID 1963587); conditions: HTR2A-CHO cells, calcium flux fluorescence, agonist mode; series mostly up to 76.8 µM; also: nearly all actives have a fitted effect of over 30% in size
Outline: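 Kinetic calcium-flux fluorescence (2 min, 1 sec intervals) after compound addition in agonist mode. HTR2A-CHO cells were cultured 18 h, then dye-loaded 1 h at 37 C.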

[14] = biological target: Muscarinic acetylcholine receptor M1 (Homo sapiens) (UniProt P11229); experiment: Cholinergic receptor muscarinic 1 (CHRM1) small molecule antagonists, cell-based qHTS assay (AID 1963588); conditions: CHRM1-CHO antagonist mode, calcium flux fluorescence; series mostly up to 61.5 µM; also: nearly all actives have a fitted effect of over 40% in size; also: potency is read from the fitted curve at half-maximal effect
Outline: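 CHRM1-CHO calcium-flux assay, antagonist mode. Cells were seeded 18 h, dye-loaded 1 h at 37 C and given compound for 5 min at RT, then acetylcholine was added at 50nM. FDSS fluorescence was read 3 min; 15 concentrations, three runs.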

[15] = biological target: Muscarinic acetylcholine receptor M1 (Homo sapiens) (UniProt P11229); experiment: Cholinergic receptor muscarinic 1 (CHRM1) small molecule agonists, cell-based qHTS assay (AID 1963589); conditions: CHRM1-CHO cells, agonist mode, calcium flux fluorescence; series mostly up to 76.8 µM; also: nearly all actives have a fitted effect of over 35% in size; also: potency is read from the fitted curve at half-maximal effect
Outline: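 Measures agonist-induced intracellular calcium rise. Stable human CHRM1 CHO line, 1 h dye load at 37 C, compounds from DMSO, kinetic fluorescence read.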

[16] = biological target: Beta-2 adrenergic receptor (Homo sapiens) (UniProt P07550); experiment: Adrenergic beta2 receptor (ADRB2) small molecule antagonists, cell-based qHTS assay (AID 1963592); conditions: CHO-ADRB2 cells, isoproterenol-stimulated cAMP HTRF ratio, 0.5 h; series mostly up to 92.4 µM; also: nearly all actives have a fitted effect of over 50% in size
Outline: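 Cells (CHO, stable ADRB2 overexpression) incubated 18-20hr at 37C; compounds added from DMSO; agonist mix (1nM isoproterenol, 100uM IBMX, 25uM Ro-20-1724) added; 0.5hr RT; d2-cAMP and anti-cAMP-cryptate added; 1hr RT; 665/615 nm read.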

[17] = biological target: D(2) dopamine receptor (Homo sapiens) (UniProt P14416); experiment: Dopamine D2 receptor (DRD2) small molecule agonists, cell-based qHTS assay (AID 1963594); conditions: HEK293-DRD2 cAMP HTRF, agonist mode, 30 min; series mostly up to 92.4 µM; also: nearly all actives have a fitted effect of over 35% in size
Outline: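 cAMP accumulation in DRD2-HEK293 cells measured by HTRF after 1 h detection; compounds added 10 min before NKH477 (200nM […]) forskolin-analogue stimulation, 30 min at room temperature, with Ro20-1724 present at 0.1 mM final.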

[18] = biological target: D(2) dopamine receptor (Homo sapiens) (UniProt P14416); experiment: Dopamine D2 receptor (DRD2) small molecule antagonists, cell-based qHTS assay (AID 1963595; active = well fitted inhibition curve with a large enough effect in the signal ratio in the repeat runs, with a control signal flat; the % refers to the signal ratio); conditions: HEK293-DRD2 cAMP HTRF antagonist mode; series mostly up to 92.4 µM
Outline: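 Readout: HTRF cAMP, cAMP-d2 competing with cellular cAMP for anti-cAMP cryptate, read after 1 h. Cells: DRD2-HEK293. Conditions: 0.1 mM Ro20-1724, 12 nM quinpirole, 200 nM NKH477, 30 min RT.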

[19] = cAMP Responsive Elements (CRE) small molecule antagonists, cell-based qHTS assay (AID 1963591; active = well fitted inhibition curve with a large enough effect in the signal ratio in the repeat runs, not every such curve was filed as active; the % refers to the signal ratio); conditions: CRE-bla HEK293T, beta-lactamase FRET ratio; series mostly up to 92.4 µM
Outline: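 HEK293T cells carrying a CRE-driven beta-lactamase reporter receive compound and NKH477 (0.25 uM final) for 3 h. Fluorescence from LiveBLAzer B/G FRET substrate is read after 2 h at room temperature.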

[20] = cAMP Responsive Elements (CRE) small molecule agonists, cell-based qHTS assay (AID 1963590); conditions: CRE-bla HEK293T, beta-lactamase FRET ratio, 3 h; series mostly up to 92.4 µM
Outline: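 A CRE-responsive beta-lactamase reporter in HEK 293T cells was used. Treatment ran 3 h at 37 C; detection used LiveBLAzer B/G FRET substrate for 2 h at room temperature.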

Measured: Potency

Sequence of D(2) dopamine receptor (Homo sapiens) (P14416 whole entry, looked up): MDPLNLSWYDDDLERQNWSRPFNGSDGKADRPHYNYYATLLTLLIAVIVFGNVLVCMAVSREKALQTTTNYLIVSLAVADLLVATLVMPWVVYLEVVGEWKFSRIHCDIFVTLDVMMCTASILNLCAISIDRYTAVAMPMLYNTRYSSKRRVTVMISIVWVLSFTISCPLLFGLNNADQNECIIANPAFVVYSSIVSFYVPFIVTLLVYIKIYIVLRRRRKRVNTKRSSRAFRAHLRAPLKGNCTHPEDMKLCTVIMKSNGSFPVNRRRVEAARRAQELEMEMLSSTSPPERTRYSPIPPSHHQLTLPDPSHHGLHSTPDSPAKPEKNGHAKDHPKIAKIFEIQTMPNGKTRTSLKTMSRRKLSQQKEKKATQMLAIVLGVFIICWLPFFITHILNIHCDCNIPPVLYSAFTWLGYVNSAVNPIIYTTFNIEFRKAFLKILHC
Sequence of Muscarinic acetylcholine receptor M1 (Homo sapiens) (P11229 whole entry, looked up): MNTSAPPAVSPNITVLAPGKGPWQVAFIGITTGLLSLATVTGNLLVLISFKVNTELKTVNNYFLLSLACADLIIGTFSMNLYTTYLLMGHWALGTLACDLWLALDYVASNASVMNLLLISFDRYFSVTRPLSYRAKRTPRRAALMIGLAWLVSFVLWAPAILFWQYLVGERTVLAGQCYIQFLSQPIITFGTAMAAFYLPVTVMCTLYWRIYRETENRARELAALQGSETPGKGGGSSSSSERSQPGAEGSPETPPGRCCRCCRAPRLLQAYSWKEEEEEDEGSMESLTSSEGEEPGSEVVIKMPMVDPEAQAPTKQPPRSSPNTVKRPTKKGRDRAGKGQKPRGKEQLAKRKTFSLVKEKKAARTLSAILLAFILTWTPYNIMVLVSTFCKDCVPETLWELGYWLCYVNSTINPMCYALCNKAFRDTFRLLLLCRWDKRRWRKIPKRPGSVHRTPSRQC
Sequence of KiSS-1 receptor (Homo sapiens) (Q969F8 whole entry, looked up): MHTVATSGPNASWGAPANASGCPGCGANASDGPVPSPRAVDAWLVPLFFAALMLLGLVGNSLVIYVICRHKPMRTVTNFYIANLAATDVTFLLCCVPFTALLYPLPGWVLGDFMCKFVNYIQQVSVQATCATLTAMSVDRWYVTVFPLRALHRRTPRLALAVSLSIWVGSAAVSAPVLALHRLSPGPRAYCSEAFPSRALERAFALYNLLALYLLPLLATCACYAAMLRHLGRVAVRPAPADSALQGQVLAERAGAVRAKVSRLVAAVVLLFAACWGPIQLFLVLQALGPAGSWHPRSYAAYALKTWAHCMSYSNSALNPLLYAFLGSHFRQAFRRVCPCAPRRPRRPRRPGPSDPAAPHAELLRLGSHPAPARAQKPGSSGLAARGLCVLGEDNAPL
Sequence of Gonadotropin-releasing hormone receptor (Homo sapiens) (P30968 whole entry, looked up): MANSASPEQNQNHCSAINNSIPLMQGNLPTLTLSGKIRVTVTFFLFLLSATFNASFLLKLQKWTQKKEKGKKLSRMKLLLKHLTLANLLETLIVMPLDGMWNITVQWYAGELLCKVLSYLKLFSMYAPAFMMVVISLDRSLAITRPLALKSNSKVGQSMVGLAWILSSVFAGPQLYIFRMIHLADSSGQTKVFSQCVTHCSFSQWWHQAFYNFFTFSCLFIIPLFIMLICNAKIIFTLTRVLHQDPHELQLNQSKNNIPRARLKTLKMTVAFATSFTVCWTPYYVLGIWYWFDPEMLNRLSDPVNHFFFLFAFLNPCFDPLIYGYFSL
Sequence of Beta-2 adrenergic receptor (Homo sapiens) (P07550 whole entry, looked up): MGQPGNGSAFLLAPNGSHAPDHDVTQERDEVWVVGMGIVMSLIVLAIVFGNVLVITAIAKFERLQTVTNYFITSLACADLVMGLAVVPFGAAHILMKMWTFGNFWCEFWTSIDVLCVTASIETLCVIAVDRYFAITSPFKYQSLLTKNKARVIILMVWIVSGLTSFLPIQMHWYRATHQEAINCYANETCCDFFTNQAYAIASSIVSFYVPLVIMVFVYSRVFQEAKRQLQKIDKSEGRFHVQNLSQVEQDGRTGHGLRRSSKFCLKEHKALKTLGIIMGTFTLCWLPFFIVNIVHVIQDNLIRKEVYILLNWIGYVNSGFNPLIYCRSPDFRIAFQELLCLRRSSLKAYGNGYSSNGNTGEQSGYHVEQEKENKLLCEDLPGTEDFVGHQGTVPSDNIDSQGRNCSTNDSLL
Sequence of 5-hydroxytryptamine receptor 2A (Homo sapiens) (P28223 whole entry, looked up): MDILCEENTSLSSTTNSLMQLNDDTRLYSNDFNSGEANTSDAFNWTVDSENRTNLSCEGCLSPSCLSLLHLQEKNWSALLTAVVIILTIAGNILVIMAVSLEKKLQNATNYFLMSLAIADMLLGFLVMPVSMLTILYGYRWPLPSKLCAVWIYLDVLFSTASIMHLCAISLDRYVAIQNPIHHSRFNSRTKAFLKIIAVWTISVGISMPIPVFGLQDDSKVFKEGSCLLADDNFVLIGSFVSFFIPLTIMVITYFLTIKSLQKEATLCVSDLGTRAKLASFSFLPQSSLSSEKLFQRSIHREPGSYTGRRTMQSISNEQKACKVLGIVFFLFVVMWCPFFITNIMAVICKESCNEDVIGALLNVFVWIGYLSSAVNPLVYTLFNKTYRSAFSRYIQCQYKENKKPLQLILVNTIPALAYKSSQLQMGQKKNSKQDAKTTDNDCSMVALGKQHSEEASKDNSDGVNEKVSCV

Cn1c(=O)cc(Oc2ccc(F)cc2F)c2cnc(NCC(C)(C)O)nc21
not listed: [19] | [20]
inactive: all other assays above

CCOC(=O)C1CC(=O)C(=C(O)C2CC2)C(=O)C1 (stereo unspecified)
not listed: [16] | [20]
inactive: all other assays above

CCOc1cc(OCC)c(C(=O)CCC(=O)O)cc1OCC
not listed: [19] | [20]
inactive: all other assays above

C/C=C/C=C/COC(=O)C(C)C
active: [2] 68.6 µM
not listed: [19] | [20]
inactive: all other assays above

CC[N+](C)(CC)CCOC(=O)C(O)(c1ccccc1)C1CCCCC1 (stereo unspecified)
not listed: [20]
inactive: all other assays above

C=CCON/C(CCC)=C1\C(=O)CC(C)(C)C(C(=O)OC)=C1O
active: [15] 4.84 µM
not listed: [20]
inactive: all other assays above

O=C(O)CCC(=O)c1ccc(-c2ccccc2)cc1
not listed: [19] | [20]
inactive: all other assays above

Cc1ccc(S)cc1
active: [2] 24.3 µM | [12] 42.1 µM
not listed: [19] | [20]
inactive: all other assays above

CCCCCCC(O)CCOC(C)=O (stereo unspecified)
not listed: [20]
inactive: all other assays above

COc1cc(OC)nc(NC(=O)NS(=O)(=O)Nc2ccccc2C(=O)N(C)C)n1
not listed: [16] | [20]
inactive: all other assays above

CC1=C2[C@@H]([C@H](C)CC[C@H]2/C=C(\C)C(=O)O)[C@H](O)C1
active: [14] 0.0026 µM
not listed: [20]
inactive: all other assays above

N#CC1(N)CCCCC1
not listed: [20]
inactive: all other assays above

c1ccc(CNc2ncnc3nc[nH]c23)cc1
not listed: [16] | [20]
inactive: all other assays above

NCc1ccco1
not listed: [20]
inactive: all other assays above

Cc1ccc(O)cn1
not listed: [17] | [20]
inactive: all other assays above

C=CC(=O)OCCOC(=O)CCC(=O)O
active: [2] 61.1 µM
not listed: [19] | [20]
inactive: all other assays above

CCOC(=O)C(=O)CCc1ccccc1
not listed: [20]
inactive: all other assays above

COc1cc2[nH]c(=O)[nH]c(=O)c2cc1OC
not listed: [17] | [20]
inactive: all other assays above

O=C(O)c1c(Cl)cccc1Cl
not listed: [20]
inactive: all other assays above

CCOc1cc([N+](=O)[O-])c(OCC)cc1N1CCOCC1
not listed: [18] | [19] | [20]
inactive: all other assays above

OC1CCCc2ccccc21 (stereo unspecified)
not listed: [18] | [20]
inactive: all other assays above

Cc1ccsc1C(=CCCN1CCC[C@@H](C(=O)O)C1)c1sccc1C
active: [11] 0.5 µM
not listed: [19] | [20]
inactive: all other assays above

CCCCC(CC)COC(=O)CCCCCCCCC(=O)OCC(CC)CCCC (stereo unspecified)
not listed: [15]
inactive: all other assays above

CN(C)CCn1nnnc1SCC1=C(C(=O)O)N2C(=O)[C@@H](NC(=O)Cc3csc(N)n3)[C@H]2SC1
not listed: [15]
inactive: all other assays above

CCCCOC(=O)C(C)O (stereo unspecified)
not listed: [14]
inactive: all other assays above

CCCCOC(=O)C(C)Oc1ccc(Oc2ccc(C(F)(F)F)cn2)cc1 (stereo unspecified)
not listed: [14] | [17] | [18]
inactive: all other assays above

C[C@]12CCC(=O)C=C1CC[C@@H]1[C@@H]2CC[C@@]2(C)[C@H]1CC[C@]2(O)C(=O)CO
not listed: [16] | [18] | [19] | [20]
inactive: all other assays above

c1cc2c3c(c1)ccc1cccc(c13)C2
not listed: [19] | [20]
inactive: all other assays above
